CHX counter = affects cycloheximide protein synthesis inhibition readout, counter-screen; cell reporter, cycloheximide protein synthesis inhibition counterscreen; max response, %; 300,000 tested, 12% active; AID 2314; in the data active = max response mostly above about 13%, no sharp cut-off; inactive = mostly below about 14%; note: read at 38.3 µM for the half of the compounds with a filed dose
Shiga toxin inh = inhibitors of Shiga toxin in Vero cells; Vero cells, Shiga toxin protein synthesis inhibition reporter; inhibition, % at 38.7 µM; 290,000 tested, 9.2% active; AID 2315; in the data active = inhibition mostly above about 28%, no sharp cut-off; inactive = mostly below about 43%
LmPK inh = LmPK (Leishmania mexicana) enzyme inhibition; Potency, µM (top dose mostly 57.5 µM), hits mostly inhibitors; AID 1721; 290,000 tested, 0.37% active; Q27686; purified LmPK, Kinase-Glo ATP luminescence, 1 h
Target sequence (Q27686 whole entry, looked up): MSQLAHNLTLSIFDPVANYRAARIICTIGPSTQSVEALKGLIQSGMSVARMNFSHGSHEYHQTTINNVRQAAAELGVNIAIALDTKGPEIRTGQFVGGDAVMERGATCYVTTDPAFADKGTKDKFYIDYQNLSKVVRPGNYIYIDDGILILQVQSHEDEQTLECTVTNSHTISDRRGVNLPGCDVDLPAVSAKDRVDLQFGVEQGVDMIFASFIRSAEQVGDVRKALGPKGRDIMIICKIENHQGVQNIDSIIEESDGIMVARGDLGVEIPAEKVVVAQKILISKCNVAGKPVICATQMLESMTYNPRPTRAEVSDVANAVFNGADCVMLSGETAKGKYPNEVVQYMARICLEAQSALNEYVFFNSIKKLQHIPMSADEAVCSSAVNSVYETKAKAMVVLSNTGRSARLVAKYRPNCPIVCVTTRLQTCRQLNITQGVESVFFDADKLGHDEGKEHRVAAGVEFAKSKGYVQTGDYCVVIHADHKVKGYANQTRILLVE
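qHTS format; LmPK 0.1 nM; substrates PEP 0.5 mM and ADP 0.1 mM. One-hour room-temperature incubation, then coupled luciferase luminescence; 0.5 nM enzyme wells mark activation.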
FBPA Giardia inh = Giardia lamblia aldolase inhibition | Potency, µM (series often up to 59.6 µM), hits mostly inhibitors | purified Giardia FBPA | 290,000 tested, 0.71% active; note: nearly all actives have a fitted effect of over 55% in size
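Giardia FBPA (40 nM reagent) was preincubated 10 min at RT with compound (up to 57.5 uM final), then substrate plus GAPDH/TPI/NAD/arsenate coupling system with diaphorase/resazurin was added; resorufin fluorescence (525/598 nm) was read after 20 min.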
Tb PYK inh = T. brucei pyruvate kinase inhibition; TbPYK enzyme, Kinase-Glo Plus ATP luminescence, 45 min; Potency, µM (titrated, usually from 76.8 µM), usual class: inhibitors; 410,000 tested, 0.12% active; AID 624173; note: nearly all actives have a fitted effect of over 50% in size
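T. brucei PYK with substrate was exposed to pin-transferred compounds across a concentration series, then started with 130 uM ADP (final). After 45 min at room temperature, Kinase-Glo Plus luminescence was read, normalized and curve-fitted.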
RE007 growth inh = less growth of the S. pombe RE007 Vpr strain | AID 651644 | 360,000 tested, 0.21% active | Potency, µM (series often up to 92.2 µM), actives largely listed as inhibitors | S. pombe RE007 Vpr strain, BacTiter-Glo ATP luminescence, 24 h; active = well fitted falling curve with a large enough effect; inconclusive = small, poorly fitted or top-dose-only effect; inactive = no such curve, though single readings can be large or run the other way; note: nearly all actives have a fitted effect of over 50% in size
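Fission yeast RE007 carrying one integrated HIV-1 vpr copy, seeded at OD 0.01 in PMG+AL medium with 23 nL pinned compound. Grown 24 h at 30 degrees; viability read by BacTiter-Glo luminescence after 5 min.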
Hits are given with their value; . = inactive; ? = inconclusive; / = not tested or not shown; + = active, no number; [ ] = dose if it differs, or a comment. The entries come from a sample that favours hits as a whole. Unless noted, calls come from the whole dose curve; as a rule, active = well fitted curve in the direction sought with a large enough effect; inconclusive = small, poorly fitted or top-dose-only effect, or another doubt; inactive = no such curve, though single readings can be large; an effect the other way counts as inactive or inconclusive.

SMILES	CHX counter	Shiga toxin inh	LmPK inh	FBPA Giardia inh	Tb PYK inh	RE007 growth inh
COc1cccc(CNC(=O)c2cc(COc3c(F)cccc3F)on2)c1	29	33	.	.	.	.
Cc1ccc(C(=O)Nc2nc(=O)n(C)s2)cc1	36	73	.	.	.	.
COc1ccc(CC(=O)Nc2nc(-c3ccc(F)c(F)c3)cs2)cc1	.	.	.	.	.	.
O=C1NC(=O)N(CCc2ccc(F)cc2)C(=O)/C1=C\C=C\c1ccccc1	20.8	.	.	.	.	.
COc1ccc(CNCC(O)COc2ccc(C)cc2[N+](=O)[O-])cc1 (configuration not stated)	35	69	.	.	.	.
CCOc1ccc(C(c2c(O)cc(C)n(CCOC)c2=O)N2CCN(c3ccccc3)CC2)cc1 (configuration not stated)	/	/	/	/	.	/
O=C(COc1ccccc1Cl)Nc1ccc(CN2CCOCC2)cc1	21	.	.	/	.	.
C/C(=N\NC(=O)c1ccc(NS(=O)(=O)c2cccs2)cc1)c1ccc(O)cc1O	.	.	.	?	.	.
O=C(NCc1ccccc1)N1CCC(CO)(CCc2ccccc2)CC1	.	.	.	.	.	.
CCOC(=O)N(C)C(=O)CSP(=S)(OCC)OCC	.	.	/	.	/	/
COc1ccc(OC)c(S(=O)(=O)N2CCC(n3c(C)nc4cccnc43)CC2)c1	/	/	/	/	.	/
O=C(Nc1nc(-c2ccc(Cl)s2)cs1)c1ccco1	56	81	.	.	.	?
O=c1sc2ccccc2n1CCOc1ccccc1	39	66	.	.	.	.
CC(N=C1NS(=O)(=O)c2ccccc21)C(=O)N1CCc2ccccc2C1 (configuration not stated)	19.2	45.7	.	.	.	.
COc1cc(C2CC(=O)N3CN(Cc4ccco4)CSC3=C2C#N)ccc1OCc1ccccc1 (configuration not stated)	.	.	.	?	?	.
CC1(C)C(=O)N(CC(=O)Nc2cccc(F)c2)c2ccc(S(=O)(=O)N3CCCCC3)cc21	/	/	/	/	.	/
COc1ccc(C(=O)Nc2cc(C(=O)c3ccccc3)c(C)oc2=O)cc1	.	.	.	.	.	11µM
C/C(=N\NC(=O)CNc1cccc(C(F)(F)F)c1)c1ccc(Br)cc1	.	.	.	.	.	.
COc1cccc(CCNC(=O)CCc2nnc(-c3ccc4c(c3)OCO4)o2)c1	.	.	.	/	.	.
COc1cccc(CN2CCC2(C)C(=O)Nc2ccc(C)c(O)c2)c1F (configuration not stated)	/	/	/	/	.	.[18.4 µM]
CCOC(=O)c1sc(NC(=O)c2cncc(Br)c2)nc1C	.	56	.	.	/	/
ON=Cc1ccnc2ccccc12	/	/	/	/	.	.
Cc1nc2ccc(N)cc2s1	.	.	.	.	.	.
CC1(C)CC(=O)C=C(NCC(O)c2ccccc2)C1 (configuration not stated)	.	.	.	.	.	.
COc1ccc2c(c1)CC/C2=N\OC(=O)c1ccccc1OC	38	90	.	.	.	.
SMILES	CHX counter	Shiga toxin inh	LmPK inh	FBPA Giardia inh	Tb PYK inh	RE007 growth inh
Cc1ccc(OCc2cc(=O)n3c4c(sc3n2)CCCC4)cc1C	/	/	/	/	.	/
COc1cc(SC)ccc1C(=O)OCC(=O)NC1CC1	26	.	.	.	.	.
CC(=O)Nc1cccc(NS(=O)(=O)c2c(C)noc2C)c1	/	/	/	/	.	.
C/C=C/c1ccc(OCC(=O)Nc2ccc(C(N)=O)cc2)c(OC)c1	.	.	.	.	.	.
Cc1cc(OCC(=O)N(C)Cc2ccccc2)ccc1Br	34.5	56.4	.	.	.	.
COCCCNC(=O)c1sc2ncnc(N3CCc4ccccc4C3)c2c1C	12	.	.	.	.	.
COc1cc(-c2nnc(SCC(=O)/C(C#N)=C(\C)N)o2)cc(OC)c1OC	.	.	.	.	.	.
CC1OC(Nc2ccc(N=Nc3ccccc3)cc2)C(O)C(O)C1O (configuration not stated)	37	118	.	.	.	.
O=C(NCc1ccc2c(c1)OCO2)c1cc(Cl)ccc1Cl	13	/	.	.	.	.
Cc1ccc(C(=O)ONC(=O)c2ccc(Cl)cc2)cc1[N+](=O)[O-]	21.1	33.8	.	.	.	.
CS(=O)(=O)N1N=C(c2ccc3nccnc3c2)CC1c1ccccc1 (configuration not stated)	17	.	.	.	.	.
O=C(NC(=S)Nc1ccc2oc(=O)ccc2c1)c1cc2ccccc2o1	.	.	.	.	.	.
COC(=O)CCCNC(=O)c1ccc2oc(CCCc3ccccc3)nc2c1	24.0	20.6	.	.	.	.
CN(C)c1ccc(NC(=O)c2ccc(COc3cccc(Cl)c3)o2)cc1	55	77	.	.	.	?
COc1cccc(OCc2ccc(C(=O)NCC3CCCO3)cc2)c1 (configuration not stated)	28	37	.	.	.	.
COc1ccccc1C=CC(=O)C=Cc1ccccc1OC	/	/	/	/	.	.
O=C(CCc1nnc(CCCc2ccccc2)o1)N1CCCCCC1	32	87	.	.	.	.
COc1ccccc1NC(=O)c1sc2nc(-c3ccco3)ccc2c1N	20	.	.	.	.	.
CCCCOc1ccc(C2C(=O)N(C3CCCCC3)CC(=O)N2C2CCCCC2)cc1 (configuration not stated)	/	/	/	/	.	/
CC(C)c1nnc(NC(=O)c2ccc3ccccc3c2)s1	51	108	.	/	.	.
CCC(=O)Nc1ccc(N2CCN(C(=O)c3ccco3)CC2)c(Cl)c1	.	.	.	.	.	.
O=C(NCCn1cc(SCc2ccccc2)c2ccccc21)c1c(F)cccc1F	.	.	.	.	.	.
CN(C)CCC1(C2=CCCC2)CC/C(=C/c2ccc(Cl)cc2)C1=O (configuration not stated)	/	/	/	/	.	.
COc1ccc(CCNC(=S)N2CCC(C(N)=O)CC2)cc1	.	.	.	.	.	.
N#Cc1nc(-c2ccccc2F)oc1NCc1ccccc1	18.1	.	.	.	.	.
Cc1ccc(Cc2nc(-c3ccncc3)no2)cc1	.	54	.	.	.	.
O=C(/C=C/c1cccs1)Nc1ccc(S(=O)(=O)Nc2ncccn2)cc1	.	.	.	.	.	.
Cc1ccccc1OCC(=O)N1CCCc2ccccc21	33	+	.	.	.	.

High-throughput results: PubChem BioAssay, National Center for Advancing Translational Sciences (NCATS)
